Screening results from PubChem BioAssay.
CYP2C9 inhib = blocks human cytochrome P450 2C9; P11712; CYP2C9 Supersomes, luciferin-H conversion, luminescence; inhibition, % at 5 µM; 96,000 tested, 20% active;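 active = blocking of liver enzyme CYP2C9 beyond about 50% at 5 µM, limit read from the data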
Cav3 T inh = blocks human Cav3.2 T-type calcium channel; O95180; Cav3.2-expressing cells, Fluo-4 calcium fluorescence FDSS; active compounds read low; B-score at 10 µM; 100,000 tested, 4% active;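 active = single-dose well whose peak fluorescence ratio is a statistical outlier from its plate by either plate-standardised score or position-corrected B-score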
CYP2C19 act = increases human CYP2C19 enzyme activity. P33261. recombinant CYP2C19, luciferin-H EGE luminescence; active compounds read high; 0 = fully inhibited enzyme, 1 = untreated enzyme. activation factor at 5 µM. 96,000 tested, under 10 active. AID 1025;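 active = activation factor of at least 2 at 5 µM in the primary screen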;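 note: 0 = wells with 2.5 mM tranylcypromine and 1 = vehicle-only wells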
Target sequence (P33261 whole entry, looked up): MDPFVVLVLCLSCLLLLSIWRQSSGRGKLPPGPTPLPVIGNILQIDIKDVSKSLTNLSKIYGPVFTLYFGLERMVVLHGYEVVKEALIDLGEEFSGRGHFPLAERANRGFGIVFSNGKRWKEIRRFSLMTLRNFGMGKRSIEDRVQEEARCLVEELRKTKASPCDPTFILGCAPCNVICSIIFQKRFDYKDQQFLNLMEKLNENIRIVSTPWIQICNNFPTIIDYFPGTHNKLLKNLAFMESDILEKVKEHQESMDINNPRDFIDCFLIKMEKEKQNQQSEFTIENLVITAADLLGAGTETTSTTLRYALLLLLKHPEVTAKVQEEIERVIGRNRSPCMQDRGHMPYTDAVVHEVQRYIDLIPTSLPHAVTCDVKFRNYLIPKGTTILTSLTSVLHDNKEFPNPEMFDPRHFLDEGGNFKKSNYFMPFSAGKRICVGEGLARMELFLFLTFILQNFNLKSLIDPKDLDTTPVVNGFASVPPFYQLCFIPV
CYP2C9 act = activators of human CYP2C9 | AID 1024 | recombinant CYP2C9, luciferin-H conversion, luminescence; active compounds read high; factor 1 = untreated enzyme, 0 = blocked | 96,000 tested, 1.4% active | P11712 | activation factor at 5 µM;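 active = activation factor of 2 or more for CYP2C9 at a 5 µM dose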;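 note: 0 = sulfaphenazole-blocked wells and 1 = vehicle-only wells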
CYP2C19 inhib = blocks human cytochrome P450 2C19. P33261. 96,000 tested, 21% active. AID 778. inhibition, % at 5 µM. CYP2C19 Supersomes, luciferin-H EGE luminescence, 30 min;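 active = CYP2C19 inhibition above a set limit at 5 µM in the primary screen, cut at about 50% in these data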;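 note: plate controls were negative control wells for no effect and 2.5 mM tranylcypromine positive control for full effect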
Numbers without * were called inactive; nt = no result given. Hits are enriched below; roughly 27% of the tested compounds scored in any of these assays.

SMILES	CYP2C9 inhib	Cav3 T inh	CYP2C19 act	CYP2C9 act	CYP2C19 inhib
Cc1oc2c(c1C(=O)c1ccccc1)C(=O)C(=O)c1ccccc1-2	90*	-5.1	0.1	0.1	92*
CCOC(=O)c1ccc(COC(=O)c2cc3ccccc3oc2=O)o1	8	-0.15	0.5	0.9	52*
O=C(Cn1c(=O)sc2ccccc21)Nc1ccc(S(=O)(=O)N2CCCC2)cc1	98*	-2.7	0.2	0	80*
O=C(Nc1nc(-c2ccccc2)cs1)C1COc2ccccc2O1 (stereo not given)	35	-1.9	0.8	0.7	23
Cc1nc2ccc(S(=O)(=O)NCC(=O)N3CCC(C)CC3)cc2s1	14	0.48	0.5	0.9	50*
COc1ccc2c(c1)C(=O)c1ccccc1CO2	9	0.046	0.9	0.9	11
CN(C)C(CNC(=O)NC1CCCCC1)c1cccnc1 (stereo not given)	-3	-0.18	1	1	-1
Cc1ccc(-c2nn3nnnc3c3ccccc23)cc1C	-16	0.65	0.7	1.2	34
O=C(NCc1ccccc1)c1ccc(CN(c2ccccn2)S(=O)(=O)c2ccccc2)cc1	40	2	1	0.6	1
Cn1c(=O)c(-c2cc(Br)ccc2N)nc2ccccc21	52*	nt	0.1	0.5	93*
O=C(Cc1ccccc1)N1CCCC1c1ccccc1 (stereo not given)	22	0.47	0.2	0.8	79*
Cc1cccc(-c2noc(CCC(=O)NCc3ccccc3)n2)c1	35	-3.1	0.9	0.7	13
COc1ccc(C2=Nn3c(nnc3-c3ccncc3)SC2)cc1OC	61*	0.00031	0.7	0.4	26
O=C(c1cnn2ccccc12)N(Cc1ccco1)C1CCCC1	47	0.2	0.4	0.5	60*
C[C@@H]1NC(=O)c2cc([N+](=O)[O-])cc(I)c2OCC[C@@H](C(N)=O)NC(=O)[C@H](CCC(=O)O)NC1=O	nt	-0.21	nt	nt	nt
COCCn1c(C)cc(C(=O)CSc2nnc(-c3cccnc3)n2-c2ccccc2F)c1C	21	0.6	0.9	0.8	13
CSc1ccc(/C=N/n2c(C)cc(C)cc2=O)cc1	-16	-0.38	1	1.2	1
Cn1c(SCC(=O)NCC2CCCO2)nnc1-c1ccc(S(=O)(=O)N2CCCC2)cc1 (stereo not given)	-9	0.85	1.1	1.1	-13
Cc1ccc(=O)n(C(C(=O)NCc2ccco2)C(=O)c2ccc(F)cc2)c1 (stereo not given)	-9	-0.13	0.9	1.1	6
Cn1nc(-c2ccc(OCC(=O)Nc3ccccc3)cc2)c2ccccc2c1=O	68*	-0.69	0.2	0.3	81*
COc1ccc(Cl)cc1NC(=O)CN(c1ccccc1)S(=O)(=O)N(C)C	-35	-10*	0.2	1.4	81*
CC(C)OCCCN1C=C2C(=O)C(C)(OC(=O)CCc3ccccc3)C(=O)C=C2C=C1c1ccc(C#N)cc1 (stereo not given)	nt	0.39	nt	nt	nt
Cc1c(NC(C)c2cc(Cl)ccc2O)c(=O)n(-c2ccccc2)n1C (stereo not given)	68*	-0.83	0	0.3	96*
N#CN=C1SCCS1	-20	-4.5*	1.2	1.2	-22
CC(C)COC(=O)c1ccc2c(c1O)C(=O)c1ccccc1C2=O	36	0.33	1.4	0.6	-36
SMILES	CYP2C9 inhib	Cav3 T inh	CYP2C19 act	CYP2C9 act	CYP2C19 inhib
COCCN(C(=O)Cc1cccs1)C(C(=O)NCc1ccc(OC)cc1)c1ccc(OC)cc1 (stereo not given)	65*	0.35	0.6	0.3	38
COCCn1nnnc1SCC(=O)c1ccccc1	-89	-0.24	0.3	1.9	67*
O=c1[nH]c2cc3c(cc2cc1C(c1nnnn1CC1CCCO1)N1CCCCCC1)OCCO3 (stereo not given)	79*	0.033	0.9	0.2	7
COc1cc(Cl)cc(C2NC(=O)NC(C)=C2C(C)=O)c1OCC(=O)O (stereo not given)	7	0.28	1.1	0.9	-14
Cc1csc(SCC(=O)c2ccc(S(=O)(=O)N3CCOCC3)cc2)n1	40	0.47	0.5	0.6	48
CNc1nn(-c2cccc(Cl)c2)nc1N	23	0.2	0.8	0.8	18
COC(=O)c1cc(=O)n(CCc2ccc(OC)c(OC)c2)c(=Nc2ccc(F)c(Cl)c2)s1	76*	-1.3	0.4	0.2	57*
Cc1cc(=O)oc2cc(OCC(O)CN3CCN(c4ccccc4)CC3)ccc12 (stereo not given)	5	nt	0.9	0.9	13
O=C(NCc1cccnc1)C1CCCN(S(=O)(=O)c2ccc(Cl)cc2)C1 (stereo not given)	77*	0.19	0.1	0.2	85*
O=S(=O)(/N=C(\Nc1ccc(F)cc1)C(F)(F)F)c1ccccc1	56*	-0.023	1	0.4	-4
CCCc1ncc(C(=O)c2ccc(OC)cc2)n1C	-27	-0.52	0.5	1.3	49
COc1ccc(C)cc1NC(=O)CN(C)S(=O)(=O)c1cnc[nH]1	73*	1.5	0.2	0.3	78*
CCCCOC(=O)C1CCCC(C(=O)OCCCC)N1 (stereo not given)	23	0.023	0.8	0.8	18
Cn1c(N)c(C(=O)COC(=O)C2=COCCO2)c(=O)n(C)c1=O	20	0.3	0.9	0.8	10
CCn1c(-c2ccc(OC)c(OC)c2)n[nH]c1=S	8	-0.19	1	0.9	4
Cc1ccc(CNc2nc(N)c([N+](=O)[O-])c(Nc3cccc(F)c3)n2)cc1	65*	0.29	0.5	0.3	50*
CCOC(=O)C1=C(CN2c3ccccc3CC2C)NC(=O)NC1c1ccccc1 (stereo not given)	20	-7.8*	0.7	0.8	34
Cc1ccc2nc(NC(=O)C(NS(=O)(=O)c3cccc4nsnc34)C(C)C)sc2c1 (stereo not given)	77*	-1.6	0.8	0.2	23
O=C(/C=C/c1ccc(Cl)cc1)N1CCN(c2ncccn2)CC1	10	-0.23	0.9	0.9	10
Cn1c(=O)c2c(ncn2CC(O)CO)n(C)c1=O (stereo not given)	nt	0.73	nt	nt	nt
CO/N=C/c1cc([N+](=O)[O-])ccc1Sc1ccc(C)cc1	64*	-0.57	0.4	0.4	65*
O=C([C@@H]1CC=C[C@@H]2CCN(C3CCCCC3)C(=O)[C@@H]21)N1CCN(c2ccccc2)CC1	nt	0.08	nt	nt	nt
COc1ccc(N2C(C)=CS/C2=C(/C#N)c2nnc(N3CCOCC3)n2-c2ccccc2)cc1	16	1.3	0.8	0.8	17
CC(=O)Nc1ccc(S(=O)(=O)N(C)S(=O)(=O)c2ccc(F)cc2)cc1	24	0.082	0.5	0.8	52*
CCN(CC)C(NC(=O)c1ccccc1)C(=O)c1ccccc1 (stereo not given)	62*	0.48	0.4	0.4	60*
COc1ccc2cc(C(c3nnnn3Cc3ccccc3)N3CCCCCC3)c(=O)[nH]c2c1 (stereo not given)	70*	0.67	0.3	0.3	70*
Cc1ccc(S(=O)(=O)N2Cc3ccccc3CC2C(=O)Nc2cc(C)on2)cc1 (stereo not given)	85*	-1.1	0.2	0.2	83*
CCOC(=O)c1cnc2sc3c(n2c1=O)CCCC3	-24	0.85	0.9	1.2	8
Cc1cccc(-n2nc([N+](=O)[O-])c(=NCc3cccnc3)n2O)c1	34	-3	0.4	0.7	60*
COC(=O)c1oc2ccccc2c1-n1cccc1	21	-0.38	0.9	0.8	14
